Out of some 39,000 compounds screened, about 3,300 (8.5%) were called active. Shown is part of a subset that was picked to be rich in actives.

The test deals with HepG2. The test can be described thus: cytotoxicity call (relative viability < 0.9). Particulars: 10 µM.
Consider `CC(C)NC(=O)N(C)C[C@H]1Oc2ccc(NC(=O)Cc3ccccc3)cc2CC(=O)N([C@@H](C)CO)C[C@H]1C`, for which the cytotoxicity call is “inactive”.

With `C[C@H]1CN([C@@H](C)CO)C(=O)c2cccc(NS(=O)(=O)c3ccc(F)cc3)c2O[C@H]1CN(C)S(=O)(=O)c1ccc(F)cc1`, the cytotoxicity call was “inactive”.

On to `CCN(CC)CCOC(=O)C(Cc1cccc2ccccc12)CC1CCCO1.O=C(O)C(=O)O` (stereo not given), for which the cytotoxicity call was “active”.

Take `COc1cccc(O)c1O`: the cytotoxicity call is “active”.

Consider `O=C(C[C@H]1C[C@@H]2c3cc(NS(=O)(=O)c4ccccc4)ccc3O[C@@H]2[C@@H](CO)O1)NC1CCCCC1`, for which the cytotoxicity call was “inactive”.

As for `C[C@@H]1CCCCO[C@H](CN(C)Cc2ccc(Cl)c(Cl)c2)[C@@H](C)CN([C@H](C)CO)C(=O)c2cc(NC(=O)c3ccccc3)ccc2O1`, the cytotoxicity call was “inactive”.

On to `CN1C(=O)c2cc(NC(=O)c3cnccn3)ccc2OC[C@H]2O[C@@H](CC(=O)N[C@H]3CCN(Cc4ccccc4)C3)CC[C@H]21`, for which the cytotoxicity call was “inactive”.

Regarding `O=C1C[C@]2(c3ccc([N+](=O)[O-])cc3)C(=O)N(CC(F)(F)F)c3cc(CO)ccc3[C@H]2N1CC12CC3CC(CC(C3)C1)C2`, the cytotoxicity call was “inactive”.

With `C[C@@H]1CN([C@H](C)CO)C(=O)c2cc(NS(=O)(=O)c3ccccc3)ccc2O[C@H]1CN(C)Cc1ccc(Oc2ccccc2)cc1`, the cytotoxicity call is “inactive”.

For `C[C@@H]1CN([C@@H](C)CO)C(=O)c2cc(NC(=O)Cn3cnnn3)ccc2O[C@H]1CN(C)Cc1ccc(C(=O)Nc2ccccc2N)cc1`, the cytotoxicity call was “inactive”.

With `CCS(=O)(=O)Nc1ccc2c(c1)C(=O)N(C)[C@@H]1CC[C@H](CC(=O)NCc3ccc(OC)cc3)O[C@@H]1CO2`, the cytotoxicity call was “inactive”.

For the compound `CN(C)C(=O)c1cc2c(c(-c3cccc(/C=C/c4ccccc4)c3)n1)[C@H](CCO)N([S@@](=O)C(C)(C)C)C2`, the cytotoxicity call is “inactive”.

As for `Cc1ccc(S(=O)(=O)N(C)C[C@@H]2Oc3ccc(NC(=O)Nc4cccc5ccccc45)cc3CC(=O)N([C@@H](C)CO)C[C@H]2C)cc1`, the cytotoxicity call was “inactive”.

Turning to `C[C@@H]1CN([C@H](C)CO)C(=O)Cc2cc(NC(=O)Nc3ccc(C(F)(F)F)cc3)ccc2O[C@@H]1CN(C)Cc1ccc(C(F)(F)F)cc1`, the cytotoxicity call is “active”.

As to `C[C@H]1CN([C@@H](C)CO)C(=O)c2cccc(NC(=O)C3CC3)c2O[C@H]1CN(C)S(=O)(=O)c1ccccc1`, the cytotoxicity call is “inactive”.

With `C[C@H]1CN([C@@H](C)CO)C(=O)c2cc(NS(=O)(=O)c3ccc(F)cc3)ccc2O[C@H]1CN(C)Cc1ccc(Cl)c(Cl)c1`, the cytotoxicity call was “inactive”.

Regarding `N#Cc1c(-c2ccccc2)no[n+]1[O-]`, the cytotoxicity call is “inactive”.

On to `Cc1noc(C)c1NC(=O)Nc1ccc2c(c1)C(=O)N([C@H](C)CO)C[C@H](C)[C@H](CN(C)S(=O)(=O)c1ccccc1)O2`, for which the cytotoxicity call was “inactive”.

On to `Cc1ccc(S(=O)(=O)Nc2ccc3c(c2)CC(=O)N([C@@H](C)CO)C[C@H](C)[C@@H](CN(C)S(=O)(=O)c2ccc(F)cc2)O3)cc1`, for which the cytotoxicity call is “inactive”.

Turning to `C[C@@H]1CN([C@H](C)CO)C(=O)Cc2cc(NC(=O)Cc3cn(C)c4ccccc34)ccc2O[C@@H]1CN(C)Cc1ccc(C(=O)Nc2ccccc2N)cc1`, the cytotoxicity call was “inactive”.

For the compound `C[C@@H]1CN([C@H](C)CO)C(=O)Cc2cc(NC(=O)C3CC3)ccc2O[C@H]1CN(C)Cc1ccc2c(c1)OCO2`, the cytotoxicity call is “inactive”.

In the case of `Cc1ccc(S(=O)(=O)Nc2ccc3c(c2)C(=O)N([C@H](C)CO)C[C@@H](C)[C@@H](CN(C)C(=O)C2CCCCC2)OCCCC[C@@H](C)O3)cc1`, the cytotoxicity call is “inactive”.

With `C[C@@H]1CCCCO[C@@H](CN(C)Cc2ccccc2)[C@H](C)CN([C@@H](C)CO)C(=O)c2cc(NC(=O)Nc3ccc(F)cc3)ccc2O1`, the cytotoxicity call is “inactive”.

For `C[C@@H]1CN([C@H](C)CO)C(=O)Cc2cc(NC(=O)C3CCCCC3)ccc2O[C@@H]1CN(C)Cc1ccc(C(=O)Nc2ccccc2N)cc1`, the cytotoxicity call is “active”.

As to `C[C@H]1CN([C@@H](C)CO)C(=O)c2cccc(NC(=O)C3CCOCC3)c2O[C@H]1CN(C)Cc1ccncc1`, the cytotoxicity call was “inactive”.

Consider `Cc1ccc(S(=O)(=O)Nc2ccc3c(c2)C(=O)N([C@@H](C)CO)C[C@@H](C)[C@@H](CN(C)C(=O)Nc2ccc4c(c2)OCO4)OCCCC[C@@H](C)O3)cc1`, for which the cytotoxicity call is “inactive”.

Take `C[C@H](C(=O)N(C)C[C@H]1OCc2ccccc2-c2c(n(C)c3ccccc23)C(=O)N([C@@H](C)CO)C[C@@H]1C)c1ccccc1`: the cytotoxicity call is “active”.

As to `COc1ccc(NC(=O)[C@@H]2[C@H](c3ccc(C)cc3)CC(=O)N2C(=O)OCc2ccccc2)c2ncccc12`, the cytotoxicity call is “inactive”.

Turning to `CC(=O)N[C@@H]1CC[C@H](CCNC(=O)C2CC2)O[C@H]1CO`, the cytotoxicity call was “inactive”.

In the case of `C[C@H](CO)N1C[C@H](C)[C@@H](CN(C)C(=O)NC2CCCCC2)Oc2c(NS(=O)(=O)c3cn(C)cn3)cccc2C1=O`, the cytotoxicity call is “inactive”.

For the compound `C[C@@H]1CN([C@@H](C)CO)C(=O)c2cccc(NC(=O)Nc3ccccc3)c2O[C@@H]1CN(C)Cc1ccc(Oc2ccccc2)cc1`, the cytotoxicity call was “active”.

Consider `Cc1ccc(S(=O)(=O)N(C)C[C@@H]2OCCCC[C@H](C)Oc3ccc(NC(=O)Nc4ccc(F)cc4)cc3C(=O)N([C@@H](C)CO)C[C@H]2C)cc1`, for which the cytotoxicity call was “inactive”.

In the case of `O=C(C[C@@H]1C[C@H]2c3cc(NC(=O)C4CCOCC4)ccc3O[C@H]2[C@@H](CO)O1)NCCN1CCCCC1`, the cytotoxicity call was “inactive”.

For the compound `C[C@@H]1CCCCO[C@@H](CN(C)C(=O)c2ccccc2)[C@@H](C)CN([C@@H](C)CO)C(=O)c2cc(NC(=O)c3ccccc3)ccc2O1`, the cytotoxicity call was “inactive”.

Regarding `Cc1noc(C)c1NC(=O)Nc1ccc2c(c1)CC(=O)N([C@H](C)CO)C[C@@H](C)[C@@H](CN(C)Cc1ccc(Oc3ccccc3)cc1)O2`, the cytotoxicity call is “inactive”.

Take `CCS(=O)(=O)CCn1c([N+](=O)[O-])cnc1C` [listing 1 of 2 here]: the cytotoxicity call was “inactive”.

For the compound `C[C@H]1CN([C@@H](C)CO)C(=O)c2cc(NC(=O)Nc3cccc4ccccc34)ccc2O[C@H]1CN(C)Cc1ccccc1`, the cytotoxicity call was “inactive”.

In the case of `NNC(=O)[C@@H](N)Cc1ccccc1`, the cytotoxicity call is “inactive”.

As to `CC(C)(C)c1nc[nH]c1/C=c1\[nH]c(=O)/c(=C/c2ccccc2)[nH]c1=O`, the cytotoxicity call was “inactive”.

As for `C[C@@H]1CCCCO[C@H](CN(C)Cc2ccc(C(=O)O)cc2)[C@@H](C)CN([C@@H](C)CO)C(=O)c2cc(NC(=O)NC3CCCCC3)ccc2O1`, the cytotoxicity call was “inactive”.

As to `CCCCOC(=O)c1ccc(O)cc1`, the cytotoxicity call was “inactive”.

With `C[C@@H]1CN([C@@H](C)CO)C(=O)Cc2cc(NC(=O)Nc3ccc(C(F)(F)F)cc3)ccc2O[C@H]1CN(C)C(=O)NC1CCCCC1`, the cytotoxicity call is “inactive”.

Take `CCS(=O)(=O)CCn1c([N+](=O)[O-])cnc1C` [listing 2 of 2 here]: the cytotoxicity call is “active”.

For the compound `C[C@@H]1CN([C@@H](C)CO)C(=O)c2cc(NC(=O)CCCN(C)C)ccc2O[C@@H]1CN(C)Cc1ccccc1`, the cytotoxicity call is “inactive”.

For `CCc1c(c/2[nH]c1/C=C/1\N=C(/C(=C/3\N=C(/C=C/4\N/C(=C2)C(=C4C)C=C)[C@@H](C)[C@@H]3CCC(=O)O)CC(=O)N[C@@H](CC(=O)O)C(=O)O)C(=C1C)C(=O)O)C`, the cytotoxicity call is “inactive”.

Turning to `CC(C)NC(=O)Nc1ccc2c(c1)C(=O)N([C@@H](C)CO)C[C@H](C)[C@@H](CN(C)Cc1ccc(C(F)(F)F)cc1)OCCCC[C@@H](C)O2`, the cytotoxicity call is “active”.

As to `C[C@@H]1CN([C@H](C)CO)C(=O)c2cc(C3=CCCC3)cnc2O[C@H]1CN(C)C(=O)Nc1ccc(C(F)(F)F)cc1`, the cytotoxicity call is “inactive”.

For `C[C@H](CO)N1C[C@H](C)[C@@H](CN(C)S(=O)(=O)c2ccc(Cl)cc2)Oc2ccc(NC(=O)Cn3cnnn3)cc2C1=O`, the cytotoxicity call is “inactive”.

With `C[C@H](CO)N1C[C@H](C)[C@H](CN(C)Cc2ccc(C(F)(F)F)cc2)OCCCC[C@H](C)Oc2ccc(NC(=O)Nc3ccc(C(F)(F)F)cc3)cc2C1=O`, the cytotoxicity call was “active”.

In the case of `CCS(=O)(=O)N1C[C@]2(CCN(CC2)C(=O)Nc2c(noc2C)C)c2c(n(c3cc(ccc23)OC)C)[C@@H]1CO`, the cytotoxicity call was “inactive”.

Turning to `COC(=O)Nc1nc2cc(C(=O)c3ccc(F)cc3)ccc2[nH]1`, the cytotoxicity call is “active”.

In the case of `C[C@@H]1CCCCO[C@@H](CN(C)C(=O)Nc2ccccc2)[C@H](C)CN([C@@H](C)CO)C(=O)c2cc(NS(=O)(=O)c3ccccc3)ccc2O1`, the cytotoxicity call was “inactive”.

Regarding `COc1ccc2c(c1OC)C(=O)OC2C1c2c(cc3c(c2OC)OCO3)CCN1C.Cl` (stereo not given), the cytotoxicity call is “active”.

Regarding `C[C@H](CO)N1C[C@H](C)[C@H](CN(C)C(=O)Nc2ccc(F)cc2)Oc2ccc(NS(C)(=O)=O)cc2CC1=O`, the cytotoxicity call is “inactive”.

For `COc1cccc(NC(=O)N[C@@H]2C=C[C@H](CC(=O)N3CCN(C)CC3)O[C@H]2CO)c1`, the cytotoxicity call is “inactive”.

Turning to `Cc1noc(C)c1S(=O)(=O)Nc1ccc2c(c1)CC(=O)N([C@H](C)CO)C[C@H](C)[C@H](CN(C)CC1CC1)O2`, the cytotoxicity call was “inactive”.

For `C[C@@H]1CCCCO[C@@H](CN(C)S(=O)(=O)c2ccc(F)cc2)[C@H](C)CN([C@@H](C)CO)C(=O)c2cc(NS(=O)(=O)c3ccc(Cl)cc3)ccc2O1`, the cytotoxicity call is “inactive”.

Turning to `O=C(NCC1(c2nc(-c3ccccc3)cs2)CCOCC1)c1cccc(-c2noc(C(F)(F)F)n2)c1`, the cytotoxicity call is “inactive”.

Turning to `C[C@H](CO)N1C[C@H](C)[C@@H](CN(C)S(=O)(=O)c2cccs2)Oc2ccc(NS(=O)(=O)c3ccc(F)cc3)cc2CC1=O`, the cytotoxicity call is “inactive”.

For the compound `Cc1noc(C)c1NC(=O)N(C)C[C@@H]1OCCCC[C@H](C)Oc2ccc(NS(=O)(=O)c3ccccc3)cc2C(=O)N([C@H](C)CO)C[C@@H]1C`, the cytotoxicity call is “inactive”.

Take `CNC[C@@H]1Oc2cc(C#CC(C)(C)O)ccc2S(=O)(=O)N([C@@H](C)CO)C[C@H]1C`: the cytotoxicity call was “inactive”.

As for `Cc1ccc(S(=O)(=O)N(C)C[C@H]2Oc3cc(C#Cc4ccccc4)ccc3S(=O)(=O)N([C@@H](C)CO)C[C@H]2C)cc1`, the cytotoxicity call was “inactive”.

For the compound `NC(=O)NS(=O)(=O)c1ccc(N)cc1`, the cytotoxicity call is “inactive”.

In the case of `C[C@@H]1CN([C@H](C)CO)C(=O)c2cccc(NC(=O)Nc3ccc(C(F)(F)F)cc3)c2O[C@@H]1CN(C)C(=O)NC1CCCCC1`, the cytotoxicity call was “active”.

Turning to `C[C@@H]1CCCCO[C@@H](CN(C)S(=O)(=O)c2ccc(F)cc2)[C@@H](C)CN([C@H](C)CO)C(=O)c2cc(NS(C)(=O)=O)ccc2O1`, the cytotoxicity call is “inactive”.
